# Assay results as given in PubChem BioAssay AID720708 (National Center for Advancing Translational Sciences (NCATS), 2013).
# Screen size: about 360,000 compounds; about 660 (0.18%) were called active. About 2% were inconclusive and are not listed. Calls follow the shape of the dose curve; as a rule, active = well fitted inhibition curve with a large enough effect; inconclusive = small, poorly fitted or top-dose-only effect; inactive = no such curve, though single readings can be large or run the other way. Shown is part of a subset that was picked to be rich in actives. Where a call stands in place of a potency, no number is given.
# Target: Rap guanine nucleotide exchange factor 4 (Homo sapiens) (UniProt Q8WZA2)
# Sequence (Q8WZA2 whole entry, looked up): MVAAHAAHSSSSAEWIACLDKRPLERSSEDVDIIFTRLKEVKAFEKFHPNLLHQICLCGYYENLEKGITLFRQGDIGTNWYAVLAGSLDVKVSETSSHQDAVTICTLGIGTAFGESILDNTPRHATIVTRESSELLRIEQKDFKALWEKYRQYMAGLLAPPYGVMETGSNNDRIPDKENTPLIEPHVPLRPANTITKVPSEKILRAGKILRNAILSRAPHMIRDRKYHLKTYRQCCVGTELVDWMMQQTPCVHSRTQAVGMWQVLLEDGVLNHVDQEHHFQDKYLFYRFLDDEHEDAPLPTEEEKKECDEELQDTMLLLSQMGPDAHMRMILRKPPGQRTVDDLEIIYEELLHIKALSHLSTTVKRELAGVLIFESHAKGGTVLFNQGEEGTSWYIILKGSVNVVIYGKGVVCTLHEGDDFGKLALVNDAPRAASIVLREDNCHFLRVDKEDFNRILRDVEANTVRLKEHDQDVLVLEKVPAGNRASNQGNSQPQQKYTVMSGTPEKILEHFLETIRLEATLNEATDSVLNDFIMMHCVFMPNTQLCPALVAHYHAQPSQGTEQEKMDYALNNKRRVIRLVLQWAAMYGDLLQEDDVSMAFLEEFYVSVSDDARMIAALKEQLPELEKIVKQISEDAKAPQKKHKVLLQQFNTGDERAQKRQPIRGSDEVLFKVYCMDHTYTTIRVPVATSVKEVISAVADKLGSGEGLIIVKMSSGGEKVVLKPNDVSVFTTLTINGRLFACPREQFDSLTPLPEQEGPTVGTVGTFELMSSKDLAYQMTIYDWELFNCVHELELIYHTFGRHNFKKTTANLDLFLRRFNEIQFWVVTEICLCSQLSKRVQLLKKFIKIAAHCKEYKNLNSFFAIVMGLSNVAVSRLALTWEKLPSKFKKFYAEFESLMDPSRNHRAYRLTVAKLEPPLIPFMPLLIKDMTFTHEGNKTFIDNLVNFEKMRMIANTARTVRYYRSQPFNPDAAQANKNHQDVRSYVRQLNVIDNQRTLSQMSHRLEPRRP
# Experiment: qHTS for Antagonist of cAMP-regulated guanine nucleotide exchange factor 2 (EPAC2): primary screen; also: nearly all actives have a fitted effect of over 45% in size
# Conditions: EPAC2 GEF exchange of Rap1B-BODIPY-GDP, fluorescence; series mostly up to 114 µM
# Text: In multi-cellular eukaryotic organisms, the effects of cAMP are transduced by two ubiquitously-expressed intracellular cAMP receptors, the classic protein kinase A/cAMP-dependent protein kinase (PKA/cAPK) and the more recently discovered exchange protein directly activated by cAMP/cAMP-regulated guanine nucleotide exchange factor (EPAC/cAMP-GEF). Both PKA and EPAC are ubiquitously expressed in all tissues, and an increase in intracellular cAMP levels will lead to the activation of both PKA and EPAC. Therefore, careful dissections of the individual role and relative contribution of EPAC and PKA within the overall cAMP signaling in various model systems are critical for further elucidating the mechanism of cAMP signaling. To date no EPAC-specific antagonists and agonist, as well as isoform-specific agonists have been reported, and developing EPAC-specific pharmacological probes to determine the physiological functions that EPAC play in the overall cAMP-mediated signaling remains a major challenge within the research field. Furthermore, identified regulators of EPAC may lead to new mechanism-based therapeutic strategies specifically targeting the EPAC / cAMP-signaling components as EPAC has been implicated to play important roles in major human pathological conditions such as diabetes, heart disease, and cancer.
# This qHTS will be used to screen the Molecular Libraries Small Molecule Repository (MLSMR) as a concentration-titration series using the NCGC unique quantitative screening (qHTS) platform to find inhibitors for EPAC2. In addition, this assay will also be used as a counterscreen for the EPAC1 qHTS. This fluorescent based assay is developed and validated for EPAC2 that measures exchange using EPAC effector Rap1 complex with BODIPY-GDP, a GDP analog with a tethered fluorophores. Inhibitors are identified by monitoring the change in fluorescence signal as the exchanged free BODIPY-GDP has a reduced fluorescence compared to Rap1-bound BODIPY-GDP. Decrease in signal (inhibition) is the desired outcome for the EPAC2 antagonist while no activity in this assay is desired for the EPAC1 antagonist counterscreen.
# NIH Chemical Genomics Center [NCGC]
# NIH Molecular Libraries Probe Centers Network [MLPCN]
# Assay Submitter (PI): Xiaodong Cheng, The University of Texas, Medical Branch
# Briefly, three uL of reagents (100 nM EPAC2, 250 nM RAP1B-BODIPY-GDP, 50 uM GDP) were dispensed into a 1536-well Greiner black solid-bottom medium binding assay plate. Controls and test compounds (23 nL) were transferred to the plate via a Kalypsys pin tool equipped with a 1536-pin array. The plates were centrifuged at 1,000 rpm for 15 seconds followed by 5 minute incubation at room temperature. The assay plates were read at 5 minute intervals for 30 minutes in the ViewLux plate reader using 480nm excitation and 540nm emission filters. The results were normalized to the agonist positive control ATA and DMSO.
# Potency is read from the fitted curve at half-maximal effect.
row,Structure (SMILES),Potency
1,O=C(Nc1cc(S(=O)(=O)N2CCOCC2)ccc1Cl)c1cc(=O)c2ccccc2o1,inactive
2,N#C/C(C(=O)N1CCOCC1)=C1/SC(Cc2ccc(F)cc2)C(=O)N1c1ccccc1 (centres undefined),inactive
3,CCOC(=O)N1CCN(Cc2nc3c(c(=O)n(C)c(=O)n3C)n2Cc2ccccc2)CC1,inactive
4,Cc1cc(C)cc(NC(=O)NC2CCN(CC(=O)Nc3cccc(Cl)c3C)CC2)c1,inactive
5,CCO/C([O-])=N/c1c[n+](N2CCOCC2)no1,inactive
6,Cc1cc(C)c2cc(C#N)c(N3CCNCC3)nc2c1,inactive
7,Cc1ccc(Cl)cc1N1CCN(C(=O)c2cccc3c(=O)c(C)c(-c4ccccc4)oc23)CC1,12.6 µM (active)
8,COC(=O)c1cc2c(N)c(C(=O)c3ccc(Cl)cc3)sc2nc1C(OC)OC,79.4 µM (active)
9,Oc1c(Cl)cc(Cl)c(Cl)c1Cc1c(O)c(Cl)cc(Cl)c1Cl,31.6 µM (active)
10,CCOC(=O)c1c(-c2ccccc2)oc2cc(Br)c(O)c(C=O)c12,inactive
11,Cc1ccc(C)c(-n2ccnc2SCC(N)=O)c1,inactive
12,Cc1ccc(Cc2c(-c3ccc(Cl)cc3)nc3c4ccccc4ccn23)cc1,inactive
13,O=C(Cn1cc(C(=O)C2CC2)c2ccccc21)Nc1ccccc1Cl,inactive
14,COc1cccc2c(C)c(C(=O)O)[nH]c12,inactive
15,O=C(Nc1ccc2c(c1)OCCO2)C1c2ccccc2OCC(=O)N1Cc1ccccn1 (centres undefined),inactive
16,COc1ccccc1C1CC(=O)n2c(nc(-c3ccccc3)c2-c2ccccc2)S1 (centres undefined),inactive
17,O=C(c1ccc[nH]c1=S)N1CCN(S(=O)(=O)c2ccc(Br)cc2Cl)CC1,inactive
18,CCOc1ccc(S(=O)(=O)N2CCC(C(=O)NCc3ccccn3)CC2)cc1Cl,inactive
19,CC1(C)OC(=O)C2=C(C[C@@H](C3CC3)O[C@H]2c2ccc(Cl)cc2)O1,inactive
20,Cc1c(Cl)c([N+](=O)[O-])nn1CC(=O)NCCCN1CCOCC1,inactive
21,O=C(CCC(=O)n1ncc2ccccc21)NCc1ccccc1Cl,inactive
22,O=[N+]([O-])c1cc(Cl)cc(/C=N/NC(=S)Nc2cc(S(=O)(=O)N3CCOCC3)ccc2Cl)c1O,56.2 µM (active)
23,Cc1ccc(C(=O)Nc2c(-c3ccccc3)[nH][nH]c2=O)cc1,inactive
24,Nc1[nH]c(C(=O)c2ccccc2)c(-c2ccc(Br)cc2)c1C(=O)NC1CC1,inactive
25,CCCCCC1CCC(c2nnc(SCC(C)=O)o2)CC1 (centres undefined),inactive

row,Structure (SMILES),Potency
1,COc1ccc(CN2C(=O)C(CC(=O)NCCCCc3ccccc3)CC(C(=O)N3CCOCC3)=C2C)cc1 (centres undefined),inactive
2,O=[N+]([O-])c1ccccc1Nc1ccc(O)cc1,inactive
3,COc1ccc(N(CC(=O)NC2CCCCC2)S(=O)(=O)c2c(C)[nH]c(=O)[nH]c2=O)cc1,inactive
4,CC(C)(C)Cc1c(C2CCCCC2)nc2ccc(Br)cn12,inactive
5,O=S(=O)(/N=C(/Nc1ccccc1)c1ccccc1)c1cccs1,inactive
6,COc1cc(N)c(Cl)cc1C(=O)OCC(=O)c1ccc2c(c1)NC(=O)CO2,inactive
7,CCCNC(=O)C1(C)CCN1C(=O)C1(c2ccccc2)CC1 (centres undefined),inactive
8,O=C(CC1C(=O)NCCN1CC(c1ccccc1)c1ccccc1)NCCc1cn[nH]c1 (centres undefined),inactive
9,O=S(=O)(Nc1cccc(-c2ccc(N3CCOCC3)nn2)c1)c1ccc(Cl)c(Cl)c1,inactive
10,COc1ccc(S(=O)(=O)N[C@@H]2C=C[C@@H](CC(=O)N3CCc4ccccc4C3)O[C@@H]2CO)cc1,inactive
11,CCc1ccc(Oc2nc([N+](=O)[O-])nn2C)cc1,inactive
12,COc1ccc(C(O)C(O)(C(=O)OC(C)C)c2ccc(C)cc2)cc1 (centres undefined),inactive
13,CCc1c(C)nc2c(OC)cccc2c1Cl,inactive
14,Cc1ccc(Nc2cc(C)nc3c(C)ccc([N+](=O)[O-])c23)cc1,44.7 µM (active)
15,Cc1ccc(NC(=O)CSc2nc(=O)n(CCN(C)C)c3c2CCCC3)c(C)c1,inactive
16,CCC(C(=O)NC1CCCC1)N(C(=O)c1snc(C(N)=O)c1N)c1ccc2c(c1)OCCO2 (centres undefined),inactive
17,CCN1CC=C2C(C#N)=C(N)C(C#N)(C#N)[C@H](c3ccoc3)[C@H]2C1,inactive
18,Cc1ncc(CO)c(/C=N/NC(=O)c2cccc(S(=O)(=O)N3CCCC3)c2)c1O,inactive
19,COc1ccccc1NC(=O)CCSc1nnc(-c2ccc(O)cc2)o1,inactive
20,O=C(OC1CC2CC1[C@H]1CCCCN1C2=O)N1CCOCC1 (some centres undefined),inactive
21,CN(C(=O)CSc1nnc(N)s1)c1c(N)n(Cc2ccccc2)c(=O)[nH]c1=O,inactive
22,COc1ccc(C(CCN(Cc2ccc(OC)c(OC)c2)C(=O)CCl)c2ccccc2)cc1 (centres undefined),inactive
23,O=c1[nH]cnc(O)c1C(c1ccc(F)cc1)c1c(O)nc[nH]c1=O,inactive
24,COC(=O)Cc1ccc(N(Cc2ccccc2F)S(=O)(=O)c2ccc(Br)cc2)cc1,inactive
